In PubChem BioAssay (NCI):
Compounds without any hit were thinned out: in the full panel of roughly 83,000, 20% have a hit.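 96-well plates, one dose, 48 hours. Percent growth reported; active if below 10.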 Calls of active or inactive are those of the source.

What was measured:
Assay in all cases: NCI-60 one-dose screen, 48 h (100 = growth as untreated, 0 = no growth, -100 = all killed)
Conditions in all cases: 10 µM
T-47D breast = system: T-47D breast
BT-549 breast = system: BT-549 breast
MDA-MB-435 melanoma = system: MDA-MB-435 melanoma
SW-620 colon = system: SW-620 colon
MCF7 breast = system: MCF7 breast
HCT-116 colon = system: HCT-116 colon
HCC-2998 colon = system: HCC-2998 colon

Measured: growth

CC(=O)Nc1ccc(CC[C@H]2CCC/C=C/[C@@H]3C[C@H](O)C[C@H]3[C@H](O)/C=C/C(=O)O2)cc1
active: T-47D breast 7.42% | SW-620 colon 0.331% | MCF7 breast -14.8% | HCT-116 colon -67.9% | HCC-2998 colon 2.85%
inactive: BT-549 breast 27.5% | MDA-MB-435 melanoma 14.7%

CC(=O)O[C@@]12CO[C@@H]1C[C@H](O)[C@@]1(C)C(=O)[C@H](O)C3=C(C)[C@@H](OC(=O)[C@H](O)[C@@H](NC(=O)OC(C)(C)C)c4ccccc4)C[C@@](O)([C@@H](OC(=O)c4ccccc4)C12)C3(C)C (stereo not given in full)
inactive: T-47D breast 65.2% | BT-549 breast 42.8% | SW-620 colon 48.1% | MCF7 breast 16.1% | HCT-116 colon 34.6%
active: MDA-MB-435 melanoma -11.7% | HCC-2998 colon -18.8%

COc1ccc(Cl)cc1Nc1nc(C(F)(F)F)ccc1C(=O)N/N=C/c1ccc(Cl)cc1
inactive: T-47D breast 37.6% | BT-549 breast 36.9% | MDA-MB-435 melanoma 59.2% | SW-620 colon 30.9% | MCF7 breast 23.6% | HCT-116 colon 21.4% | HCC-2998 colon 59.4%

c1ccc(/C(=N\Nc2ccc3ccccc3n2)c2ccccn2)cc1
active: HCT-116 colon 9.03%
inactive: T-47D breast 16.5% | BT-549 breast 12.3% | MDA-MB-435 melanoma 23.4% | SW-620 colon 22.6% | MCF7 breast 12.2% | HCC-2998 colon 45.5%

CN(C)c1ccc(/C=N/NC(=O)c2ccccc2Nc2cccc(C(F)(F)F)c2)cc1
inactive: T-47D breast 75.6% | BT-549 breast 79.1% | MDA-MB-435 melanoma 92.3% | SW-620 colon 93.6% | MCF7 breast 92.5% | HCT-116 colon 75.1% | HCC-2998 colon 116%

N=C1S/C(=C/c2ccc(-c3ccc4c(c3)C(=O)NC4=O)o2)C(=O)N1c1ccc(Br)cc1
inactive: T-47D breast 19.9% | BT-549 breast 60.3% | MDA-MB-435 melanoma 39.1% | SW-620 colon 48.5% | HCT-116 colon 31.8% | HCC-2998 colon 89%
active: MCF7 breast 3.39%

O=C(N/N=C/c1c(Cl)cccc1Cl)c1ccccc1Nc1cccc(C(F)(F)F)c1
inactive: T-47D breast 94.4% | BT-549 breast 81.3% | MDA-MB-435 melanoma 110% | SW-620 colon 96.2% | MCF7 breast 94.7% | HCT-116 colon 93.1% | HCC-2998 colon 117%

COCCn1cc(-c2nc(-c3cccnc3)cs2)c2cc(F)ccc21
inactive: T-47D breast 87.7% | BT-549 breast 93% | MDA-MB-435 melanoma 79.9% | SW-620 colon 99.4% | MCF7 breast 102% | HCT-116 colon 102% | HCC-2998 colon 102%

Nc1ccn(Cc2nnc(CCC(=O)c3nc4ccccc4[nH]3)o2)c(=O)n1
inactive: T-47D breast 71.6% | BT-549 breast 74.5% | MDA-MB-435 melanoma 91.9% | SW-620 colon 83.5% | MCF7 breast 35.7% | HCT-116 colon 63.8% | HCC-2998 colon 79.8%

COC(=O)C1(O)NC(=C(C#N)C#N)C(C#N)=C1C(=O)c1ccc(OC)c(OC)c1 (stereo not given)
inactive: T-47D breast 98.6% | BT-549 breast 89.1% | MDA-MB-435 melanoma 104% | SW-620 colon 97.9% | MCF7 breast 95.4% | HCT-116 colon 90.9% | HCC-2998 colon 117%

Clc1ccc(C2=NN=C3C(Cc4ccccc4)=Nc4ccccc4N3C2)cc1
inactive: T-47D breast 95% | BT-549 breast 88.8% | MDA-MB-435 melanoma 73% | SW-620 colon 91.8% | MCF7 breast 88.7% | HCT-116 colon 53.1% | HCC-2998 colon 68.5%

COc1ccc(-c2cc(-c3ccc(Cl)cc3)nc(SCCCC(=O)NO)n2)cc1
inactive: BT-549 breast 26.1% | MDA-MB-435 melanoma 18.1% | SW-620 colon 14.2%
active: T-47D breast 8.24% | MCF7 breast 0.343% | HCT-116 colon 8.41% | HCC-2998 colon -10%

COc1ccc(C(=O)COc2cccc(/C=C3\Cc4ccccc4C3=O)c2)cc1
inactive: T-47D breast 73.8% | BT-549 breast 74.5% | MDA-MB-435 melanoma 58.8% | SW-620 colon 89.5% | MCF7 breast 65.9% | HCT-116 colon 84.4% | HCC-2998 colon 92.9%

CS(=O)(=O)c1nccc(-c2c(-c3cccc(OCc4ccccc4)c3)nc3sccn23)n1
inactive: T-47D breast 65% | BT-549 breast 54.9% | MDA-MB-435 melanoma 78.5% | SW-620 colon 47.1% | MCF7 breast 77.4% | HCT-116 colon 58.3% | HCC-2998 colon 32.4%

COc1cc2c3c(n(C4CCN(C)CC4)c(=O)c2cc1OC)-c1cc2c(cc1C3=O)OCO2
inactive: T-47D breast 31% | BT-549 breast 59.7% | MDA-MB-435 melanoma 84.5% | SW-620 colon 56.2% | MCF7 breast 24.8% | HCT-116 colon 40.8% | HCC-2998 colon 66.3%

CCOC(=O)c1sc2ncnc(Nc3ccc(NC(=O)Nc4ccc(Cl)cc4)cc3)c2c1C
inactive: T-47D breast 45.4% | BT-549 breast 61.8% | MDA-MB-435 melanoma 59.4% | SW-620 colon 63.7% | MCF7 breast 52.1% | HCT-116 colon 17% | HCC-2998 colon 90.3%

CCCN1CN2C(=O)N3CN(CCC)CN4C(=S)N(C1)C2C34 (stereo not given)
inactive: T-47D breast 90% | BT-549 breast 89.5% | MDA-MB-435 melanoma 106% | SW-620 colon 108% | MCF7 breast 87.7% | HCT-116 colon 82.9% | HCC-2998 colon 106%

NC(N)=N/N=C(\N=Nc1ccccc1)c1ccc(Cl)cc1
inactive: T-47D breast 20.4% | BT-549 breast 67.2% | SW-620 colon 12.7% | MCF7 breast 23.8% | HCT-116 colon 15% | HCC-2998 colon 11%
active: MDA-MB-435 melanoma 5.69%

O=C(O)Cc1ccc(O)c(O)c1
inactive: T-47D breast 83.2% | BT-549 breast 88.3% | MDA-MB-435 melanoma 103% | SW-620 colon 103% | MCF7 breast 91% | HCT-116 colon 105% | HCC-2998 colon 92.2%

Nc1cc(-c2ccncc2)c[nH]c1=O
inactive: T-47D breast 114% | BT-549 breast 93.5% | MDA-MB-435 melanoma 115% | SW-620 colon 110% | MCF7 breast 91% | HCT-116 colon 97.1% | HCC-2998 colon 116%

O=C(Nc1ccc(NS(=O)(=O)c2ccc(F)cc2)cc1)C12CC3CC(CC(C3)C1)C2
inactive: T-47D breast 76.2% | BT-549 breast 93.8% | MDA-MB-435 melanoma 95.9% | SW-620 colon 99.4% | MCF7 breast 78% | HCT-116 colon 97.8% | HCC-2998 colon 96.4%

CC[C@@H](C(=O)[C@H](C)[C@H](O)[C@@H](C)[C@H]1O[C@H]([C@@H](CC)C(=O)O)CC[C@H]1C)C1O[C@]2(C=C[C@@H](O)[C@]3(CC[C@@](C)([C@H]4CC[C@](O)(CC)[C@H](C)O4)O3)O2)[C@H](C)C[C@@H]1C (stereo not given in full)
inactive: T-47D breast 25.5% | SW-620 colon 24% | HCT-116 colon 22.2%
active: BT-549 breast 6.06% | MDA-MB-435 melanoma -16.3% | MCF7 breast 3.7% | HCC-2998 colon 8.29%

O=C(COc1cccc(/C=C2\CSc3ccc(Cl)cc3C2=O)c1)c1ccc(Cl)cc1
active: SW-620 colon -71.6% | MCF7 breast -35.1%
inactive: T-47D breast 45.2% | BT-549 breast 20.2% | MDA-MB-435 melanoma 87.7% | HCT-116 colon 42% | HCC-2998 colon 32.9%

COc1cc2cc(Oc3ccc(NC(=O)c4cccc(C(F)(F)F)c4)cc3)c(C)nc2cc1OC
inactive: T-47D breast 91.6% | BT-549 breast 16.3% | MDA-MB-435 melanoma 24.5% | SW-620 colon 54.8% | MCF7 breast 31% | HCT-116 colon 18.1% | HCC-2998 colon 62.3%

CC(C)(C)OC(=O)N1CCc2c(sc3ncnc(N/N=C/c4ccc(Br)cc4)c23)C1
active: MDA-MB-435 melanoma -20.4%
inactive: T-47D breast 34.2% | BT-549 breast 74.9% | SW-620 colon 55% | MCF7 breast 12.6% | HCT-116 colon 47.3% | HCC-2998 colon 72.1%

COc1cccc(N=Nc2cccc(OC)c2)c1
inactive: T-47D breast 70.2% | BT-549 breast 85% | MDA-MB-435 melanoma 98.6% | SW-620 colon 94.2% | MCF7 breast 78.8% | HCT-116 colon 84.8% | HCC-2998 colon 88.6%

CN(C)CCCN1c2ccccc2CCc2ccc(Cl)cc21
inactive: T-47D breast 41.3% | BT-549 breast 77.8% | MDA-MB-435 melanoma 28.5% | SW-620 colon 89% | MCF7 breast 50.8% | HCT-116 colon 43%
active: HCC-2998 colon -13.4%

CCOC(=O)/C(=C(\C)N)C1CC(=O)NC1=O (stereo not given)
inactive: T-47D breast 110% | BT-549 breast 87.3% | MDA-MB-435 melanoma 100% | SW-620 colon 96.8% | MCF7 breast 91% | HCT-116 colon 107% | HCC-2998 colon 103%

O=C(CSc1nnc(-c2cccnc2SCc2ccccc2)o1)Nc1nc(Cl)cc(Cl)n1
inactive: T-47D breast 98.5% | BT-549 breast 102% | MDA-MB-435 melanoma 105% | SW-620 colon 103% | MCF7 breast 92% | HCT-116 colon 97.3% | HCC-2998 colon 103%

CC(=O)C1CCC2C3CC=C4CC(SC(=N)N)CCC4(C)C3CCC12C (stereo not given)
active: MDA-MB-435 melanoma 9.68% | SW-620 colon -75.2% | MCF7 breast -2.29% | HCT-116 colon 1.01% | HCC-2998 colon -52.3%
inactive: T-47D breast 40.9% | BT-549 breast 76.4%

N#Cc1c(-c2ccc(Cl)cc2)n(O)c2ccccc12
active: BT-549 breast 0.694% | MDA-MB-435 melanoma 2.57%
inactive: T-47D breast 13.2% | SW-620 colon 15.3% | MCF7 breast 17.5% | HCT-116 colon 12.9% | HCC-2998 colon 47.2%

COc1ccccc1/C=N\N/C(N)=N\N=C\c1ccccc1OC
inactive: T-47D breast 60.9% | SW-620 colon 13.1% | MCF7 breast 11.3%
active: BT-549 breast -4.14% | MDA-MB-435 melanoma -39.2% | HCT-116 colon 5.25% | HCC-2998 colon 5.64%

O=C(N/N=C/c1ccc(Cl)cc1)c1ccccc1Nc1cccc(C(F)(F)F)c1
inactive: T-47D breast 109% | BT-549 breast 60.2% | MDA-MB-435 melanoma 53% | SW-620 colon 79.6% | MCF7 breast 85.2% | HCT-116 colon 66.1% | HCC-2998 colon 103%

O=C1/C=C/[C@@H](O)[C@@H]2C[C@@H](O)C[C@H]2/C=C/CCC[C@H](CCc2ccc(NC(=S)Nc3ccc4c(c3)C(=O)OC43c4ccc(O)cc4Oc4cc(O)ccc43)cc2)O1
inactive: T-47D breast 21.2% | BT-549 breast 21.3% | MDA-MB-435 melanoma 18.8%
active: SW-620 colon 3.26% | MCF7 breast -5.59% | HCT-116 colon -37.2% | HCC-2998 colon -7.57%

O=C(Nc1ccc2c(O)cc(S(=O)(=O)O)cc2c1)c1ccc([N+](=O)[O-])cc1
inactive: T-47D breast 86% | BT-549 breast 94.3% | MDA-MB-435 melanoma 106% | SW-620 colon 100% | MCF7 breast 96.3% | HCT-116 colon 94.1% | HCC-2998 colon 108%
